Measured values from PubChem BioAssay (NCI).
This is part of a sample that, as a whole, favours compounds with a hit. Of some 83,000 tested, about 20% had one in any assay.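 Growth was measured after 48 h exposure to one concentration of compound in 96-well plates. Values under 10 count as active.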 Values without a mark were called inactive. Calls of active or inactive are those of the source.

Tests used:
Assay in all cases: NCI-60 one-dose screen, 48 h (100 = growth as untreated, 0 = no growth, -100 = all killed)
Conditions in all cases: 10 µM unless noted
[1] = tested on: SK-MEL-2 melanoma
[2] = tested on: EKVX NSCLC
[3] = tested on: SN12C renal
[4] = tested on: UO-31 renal
[5] = tested on: TK-10 renal
[6] = tested on: A498 renal
[7] = tested on: CCRF-CEM leukemia
[8] = tested on: MOLT-4 leukemia

| SMILES | growth [1] | growth [2] | growth [3] | growth [4] | growth [5] | growth [6] | growth [7] | growth [8] |
| --- | --- | --- | --- | --- | --- | --- | --- | --- |
| C/C(=N/O)c1ccc(NC(=O)Cn2nc(-c3ccc(Cl)cc3)nc2N)cc1 | 84.9% | 98.6% | 102% | 66% | 120% | 103% | 85.8% | 66.7% |
| O=C(O)c1cccc(S(=O)(=O)c2ccccc2)c1 | 104% | 92.6% | 102% | 96.1% | 93.2% | 98.5% | 103% | 99.6% |
| Cc1nccc2c3ccc(OCc4cn(Cc5ccc(Br)cc5)nn4)cc3n(CCCc3ccccc3)c12 | 80.7% | 85.5% | 92.1% | 71.2% | 101% | 91% | 83.1% | 90.8% |
| COc1ccc(-c2ccc(NC(=O)Nc3cccc(C(F)(F)F)c3)c(C)n2)cc1 | 75.9% | 41.4% | 68% | 55.1% | 76.7% | 52.1% | 42.9% | 33.7% |
| CCN(CC)CCNCC(O)Cc1ccc(OC)cc1 (configuration not stated) | 96.4% | 105% | 98.8% | 82.6% | 88% | 109% | 83.9% | 73.4% |
| CCCC(C)(C)COC(=O)c1cccc(N)c1 | 88% | 101% | 98.4% | 69.2% | 84.5% | 88.6% | 88.5% | 56% |
| COc1ccc(Cl)cc1NC(=O)c1cc2c(n1C)-c1nc(NC(=O)C(C)(C)C)sc1CC2 | 79.7% | 76.2% | 107% | 53.5% | 98% | 94% | 98.5% | 72.5% |
| CC(C)C(=O)Nc1nc2c(s1)CCCc1ccn(S(=O)(=O)c3ccccc3)c1-2 | 83.7% | 88.2% | 105% | 77.1% | 83.6% | 110% | 87.2% | 78% |
| C#CC(=O)/C=C/CCCCCCC#CC(=O)CCC(=O)C#CCCCCCC/C=C/C(=O)C#C | 82.1% | 25.4% | -24.5% (active) | -90.7% (active) | 32.5% | 93.4% | -45.5% (active) | -32.2% (active) |
| C=C1C(=O)O[C@H]2[C@H]1CC/C(C(=O)Nc1ccc(OC)c(C(N)=O)c1O)=C\CC[C@@]1(C)O[C@@H]21 | 71.3% | 73.4% | 61.1% | 37.8% | 22.6% | 78.3% | 3.64% (active) | 13.9% |
| CCc1c(C)c2cc3nc(NCc4ccccc4)oc3c(C)c2oc1=O | 83.6% | 77.1% | 73.5% | 80.1% | 77.6% | 49.2% | 79.6% | 71.9% |
| C=C1C(=O)O[C@H]2[C@H]1CC/C(COC(=O)n1ccnc1C)=C\CC[C@@]1(C)O[C@@H]21 | 86.8% | 98.4% | 103% | 83.1% | 94.3% | 105% | 70.4% | 79.8% |
| Cc1cc(-c2ccccc2)nc2ccccc12 | 109% | 81.1% | 104% | 77% | 135% | 106% | 84.9% | 91.5% |
| CCCCOc1c(N)cc(Cl)cc1C(=O)OCCN(CC)CC | 90.9% | 104% | 97% | 82.3% | 94.3% | 80.1% | 72.6% | 58.4% |
| Cl[C@@H]1CCO[C@H](c2cc3ccccc3c3ccccc23)C1 | 101% | 90.8% | 95.4% | 89.2% | 92.8% | 77.2% | 85.9% | 98% |
| O=C(O)c1ccc(-n2cc(/C=N/Nc3ccccc3F)c(-c3ccc(O)cc3)n2)cc1 | 91.5% | 69.9% | 103% | 49.1% | 102% | 72.5% | 41.5% | 39.1% |
| COc1ccc(Cl)cc1NC(=O)c1cc2c([nH]1)-c1nc(NC(=O)C(C)(C)C)sc1CC2 | 83% | 50.4% | 38.6% | 58.8% | 66.6% | 79.2% | 52% | 58.6% |
| CC(NCCC(c1ccccc1)c1ccccc1)c1ccccc1 (configuration not stated) | 79% | 44.1% | 86.4% | 32.6% | 57.5% | 63.8% | 48% | 17.8% |
| CCCCCC/C=N/Nc1ccc([N+](=O)[O-])cn1 | 89.6% | 101% | 110% | 84.6% | 94.8% | 103% | 100% | 103% |
| CCCCCCCCCCCCCCCCCCNCc1ccc(Cl)cc1 | -73.3% (active) | -30.2% (active) | -60.8% (active) | -78.6% (active) | -65.1% (active) | -75.8% (active) | -45.9% (active) | -62.1% (active) |
| Nn1c(CN2CCN(c3cc4c(cc3F)c(=O)c(C(=O)O)cn4C3CC3)CC2)n[nH]c1=S | 95.9% | 102% | 95.7% | 91.7% | 93.8% | 97.7% | 98.8% | 103% |
| COc1ccc2c(c1)OC(N)=C(C#N)C2c1ccc(F)c(F)c1 (configuration not stated) | 32.9% | 49.2% | 54.7% | 52.8% | 70.5% | 9.88% (active) | 14.9% | 28.2% |
| FC(F)(F)c1cccc([Si](F)(c2cccc(C(F)(F)F)c2)c2cccc(C(F)(F)F)c2)c1 | 87.6% | 66.1% | 74% | 49% | 73.9% | 90.4% | 65.5% | 61.6% |
| CC(C)CNCC(=O)Nc1ccc(Cc2ccc(NC(=O)CNCC(C)C)cc2)cc1 | 87.6% | 67.9% | 49.7% | 38.4% | 84.8% | 47.2% | 26.4% | 23.1% |
| O=C(O)c1ccc(-n2cc(/C=N/Nc3ccc(Cl)cc3)c(-c3ccc(F)c(F)c3)n2)cc1 | 75.5% | 59.7% | 93.2% | 46% | 94.1% | 49.9% | 32.3% | 37.6% |
| COc1ccc(C[C@H](N)C(=O)N[C@@H]2[C@@H](CO)OC(n3cnc4c(N(C)C)ncnc43)[C@@H]2O)cc1 (some centres not stated) | -74.4% (active) | -47.2% (active) | -13.3% (active) | 16.2% | -75.7% (active) | -65.6% (active) | -3.9% (active) | -22.3% (active) |
| Cc1nccc2c3ccc(OCc4cn(-c5ccc(Br)cc5)nn4)cc3n(CCCc3ccccc3)c12 | 107% | 68.9% | 66.9% | -73.5% (active) | 34.1% | 110% | 15% | 41.2% |
| CCOc1ccc(NC2=C(Cl)C(=O)c3ccccc3C2=O)cc1 | 88.2% | 87.2% | 61% | 77.9% | 136% | 80.8% | 33.3% | 75.7% |
| CC(=O)n1cc(/C=C2\N=C(c3ccc(Cl)cc3)N(c3ccc(S(=O)(=O)Nc4nccs4)cc3)C2=O)c2ccccc21 | 89.2% | 85.7% | 74.3% | 70.4% | 117% | 74.9% | 47.8% | 51.1% |
